# Results published in PubChem BioAssay (Tox21).
# Values without a mark were called inactive. Records with an inconclusive call do not appear. Entries that show only a call come without a potency. Calls of active or inactive are those of the source. The call rests on the fitted dose curve; in most records, active means well fitted curve in the direction sought with a large enough effect in the repeat runs; inconclusive means weak or mixed curves; inactive means no such curve, though single readings can be large; an effect the other way counts as inactive or inconclusive.
# Columns and labels:
# [1] = qHTS RealTime-Glo MT Cell Viability Assay in HepG2 cells - 40 hour (AID 1224870); further: nearly all actives have a fitted effect of over 50% in size; further: potency means the concentration at half of the fitted maximal effect
# How it was run: (§1)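 HepG2 cells mixed with RealTime-Glo MT reagents (NanoLuc plus cell-permeant prosubstrate) were seeded at 600 cells/well, incubated 5 h at 37 C/5% CO2, then pinned with compounds in DMSO; nonlytic luminescence tracked viability during 40 h treatment.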
# [2] = A CellTox Green Cytotoxicity Assay to monitor cytotoxicity in HEK293 cells - 40 hour (AID 1224871); further: nearly all actives have a fitted effect of over 45% in size; further: potency means the concentration at half of the fitted maximal effect
# How it was run: (§2)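 Seeding of HEK293 cells together with cytotoxicity dye preceded a 5 h incubation at 37 C/5% CO2. Test compounds in DMSO were then added and fluorescence monitored across 40 h.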
# [3] = qHTS RealTime-Glo MT Cell Viability Assay in HEK293 cells - 16 hour (AID 1224872); further: top concentration of the series differs between compounds; nearly all actives have a fitted effect of over 50% in size
# How it was run: (§3)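 Luminescence generated by NanoLuc from substrate produced by living HEK293 cells served as the viability signal. Each value reflects the reading at its stated time point during continuous 40 h compound exposure at 37 C.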
# [4] = qHTS RealTime-Glo MT Cell Viability Assay in HepG2 cells - 8 hour (AID 1224873); further: nearly all actives have a fitted effect of over 55% in size
# How it was run: as §1
# [5] = qHTS RealTime-Glo MT Cell Viability Assay in HEK293 cells - 40 hour (AID 1224874); details: RealTime-Glo luminescence; max response: active compounds read low; further: nearly all actives have a fitted effect of over 50% in size
# How it was run: (§4)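 Tox21 screen in HEK293 using RealTime-Glo MT chemistry, with cells and reagent co-dispensed. Luminescence proportional to viable cell number was captured at intervals during 40 h compound exposure at 37 C.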
# [6] = A CellTox Green Cytotoxicity Assay to monitor cytotoxicity in HEK293 cells - 24 hour (AID 1224875); further: series mostly up to about 77 µM; nearly all actives have a fitted effect of over 45% in size
# How it was run: as §2
# [7] = A CellTox Green Cytotoxicity Assay to monitor cytotoxicity in HepG2 cells - 16 hour (AID 1224876); further: nearly all actives have a fitted effect of over 45% in size
# How it was run: (§5)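 Nonlytic assay: viable cells exclude the dye, so fluorescence scales with cell death. HepG2 at 600 cells/well, compounds added after 5 h, signal read across 40 h.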
# [8] = qHTS RealTime-Glo MT Cell Viability Assay in HepG2 cells - 32 hour (AID 1224877); further: nearly all actives have a fitted effect of over 55% in size
# How it was run: (§6)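 Tox21 10K library screened in qHTS format on HepG2 cells carrying RealTime-Glo reagents. Compounds were added after a 5 h preincubation, and the luminescent signal from continuous culture was measured repeatedly during 40 h treatment.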
# [9] = A CellTox Green Cytotoxicity Assay to monitor cytotoxicity in HepG2 cells - 40 hour (AID 1224879); further: nearly all actives have a fitted effect of over 40% in size
# How it was run: as §5
# [10] = qHTS RealTime-Glo MT Cell Viability Assay in HEK293 cells - 0 hour (AID 1224880); further: top concentration of the series differs between compounds; nearly all actives have a fitted effect of over 45% in size
# How it was run: as §4
# [11] = A CellTox Green Cytotoxicity Assay to monitor cytotoxicity in HEK293 cells - 32 hour (AID 1224881); further: nearly all actives have a fitted effect of over 40% in size
# How it was run: as §2
# [12] = A CellTox Green Cytotoxicity Assay to monitor cytotoxicity in HepG2 cells - 0 hour (AID 1224882); further: nearly all actives have a fitted effect of over 35% in size
# How it was run: as §5
# [13] = A CellTox Green Cytotoxicity Assay to monitor cytotoxicity in HEK293 cells - 8 hour (AID 1224884); further: nearly all actives have a fitted effect of over 35% in size
# How it was run: as §2
# [14] = qHTS RealTime-Glo MT Cell Viability Assay in HepG2 cells - 16 hour (AID 1224885); further: nearly all actives have a fitted effect of over 50% in size
# How it was run: as §6
# [15] = qHTS RealTime-Glo MT Cell Viability Assay in HEK293 cells - 24 hour (AID 1224886)
# How it was run: as §3
# [16] = qHTS RealTime-Glo MT Cell Viability Assay in HEK293 cells - 8 hour (AID 1224887)
# How it was run: as §4
# [17] = A CellTox Green Cytotoxicity Assay to monitor cytotoxicity in HEK293 cells - 16 hour (AID 1224888); further: nearly all actives have a fitted effect of over 35% in size
# How it was run: as §2
# [18] = qHTS RealTime-Glo MT Cell Viability Assay in HepG2 cells - 0 hour (AID 1224889); further: nearly all actives have a fitted effect of over 50% in size
# How it was run: as §6
# [19] = A CellTox Green Cytotoxicity Assay to monitor cytotoxicity in HepG2 cells - 32 hour (AID 1224883); further: nearly all actives have a fitted effect of over 50% in size
# How it was run: as §5
# [20] = A CellTox Green Cytotoxicity Assay to monitor cytotoxicity in HepG2 cells - 24 hour (AID 1224878); further: nearly all actives have a fitted effect of over 45% in size
# How it was run: as §5
smiles,measurement,setting,value
Cc1cccc2sc3nncn3c12,Potency,[1],inactive
same,Potency,[2],inactive
same,Potency,[3],inactive
same,outcome,[4],inactive
same,max response,[5],22%
same,Potency,[6],inactive
same,Potency,[7],inactive
same,Potency,[8],inactive
same,Potency,[9],inactive
same,outcome,[10],inactive
same,Potency,[11],inactive
same,outcome,[12],inactive
same,Potency,[13],inactive
same,Potency,[14],inactive
same,Potency,[15],inactive
same,Potency,[16],inactive
same,Potency,[17],inactive
same,outcome,[18],inactive
BrCCc1ccccc1,Potency,[1],inactive
same,Potency,[2],inactive
same,Potency,[3],inactive
same,outcome,[4],inactive
same,max response,[5],-1.95%
same,Potency,[6],inactive
same,Potency,[7],inactive
same,Potency,[8],inactive
same,Potency,[9],inactive
same,outcome,[10],inactive
same,Potency,[11],inactive
same,Potency,[19],inactive
same,Potency,[13],inactive
same,Potency,[14],inactive
same,Potency,[15],inactive
same,Potency,[16],inactive
same,Potency,[17],inactive
same,outcome,[18],inactive
CN(C)C(=O)Oc1cc(OC(=O)N(C)C)cc(C(O)CNC(C)(C)C)c1 (stereo not given),Potency,[1],inactive
same,Potency,[2],inactive
same,Potency,[3],inactive
same,outcome,[4],inactive
same,max response,[5],-1.56%
same,Potency,[6],inactive
same,Potency,[7],inactive
same,Potency,[20],inactive
same,Potency,[9],inactive
same,outcome,[10],inactive
same,Potency,[11],inactive
same,outcome,[12],inactive
same,Potency,[19],inactive
same,Potency,[13],inactive
same,Potency,[15],inactive
same,Potency,[16],inactive
same,Potency,[17],inactive
same,outcome,[18],inactive
C[C@]12C=CC(=O)C=C1CC[C@@H]1[C@@H]2CC[C@@]2(C)[C@H]1CC[C@]2(C)O,Potency,[1],inactive
same,Potency,[2],inactive
same,Potency,[3],inactive
same,outcome,[4],inactive
same,max response,[5],-19.7%
same,Potency,[6],inactive
same,Potency,[7],inactive
same,Potency,[8],inactive
same,outcome,[10],inactive
same,Potency,[11],inactive
same,outcome,[12],inactive
same,Potency,[19],inactive
same,Potency,[13],inactive
same,Potency,[15],inactive
same,Potency,[16],inactive
same,Potency,[17],inactive
same,outcome,[18],inactive
O=C(O)C(Br)(Br)Br,Potency,[1],49 µM (active)
same,Potency,[2],inactive
same,Potency,[3],inactive
same,outcome,[4],inactive
same,max response,[5],-0.0563%
same,Potency,[6],inactive
same,Potency,[7],inactive
same,Potency,[20],inactive
same,Potency,[9],inactive
same,outcome,[10],inactive
same,Potency,[11],inactive
same,outcome,[12],inactive
same,Potency,[19],inactive
same,Potency,[13],inactive
same,Potency,[14],inactive
same,Potency,[15],inactive
same,Potency,[16],inactive
same,Potency,[17],inactive
same,outcome,[18],inactive
CN(CCO)CCO,Potency,[1],inactive
same,Potency,[2],inactive
same,Potency,[3],inactive
same,max response,[5],-0.53%
same,Potency,[6],inactive
same,Potency,[7],inactive
same,Potency,[8],inactive
same,Potency,[20],inactive
same,Potency,[9],inactive
same,outcome,[10],inactive
same,Potency,[11],inactive
same,outcome,[12],inactive
same,Potency,[19],inactive
same,Potency,[13],inactive
same,Potency,[14],inactive
same,Potency,[15],inactive
same,Potency,[16],inactive
same,Potency,[17],inactive
same,outcome,[18],inactive
N#CN=C1SCCN1Cc1ccc(Cl)nc1,Potency,[1],inactive
same,Potency,[2],inactive
same,Potency,[3],inactive
same,max response,[5],-3.59%
same,Potency,[6],inactive
same,Potency,[7],inactive
same,Potency,[8],inactive
same,Potency,[20],inactive
same,Potency,[9],inactive
same,outcome,[10],inactive
same,Potency,[11],inactive
same,outcome,[12],inactive
same,Potency,[19],inactive
same,Potency,[13],inactive
same,Potency,[14],inactive
same,Potency,[16],inactive
same,Potency,[17],inactive
same,outcome,[18],inactive
C(COCC1CO1)OCC1CO1 (stereo not given),Potency,[1],inactive
same,Potency,[2],inactive
same,Potency,[3],inactive
same,outcome,[4],inactive
same,Potency,[6],inactive
same,Potency,[7],inactive
same,Potency,[8],inactive
same,Potency,[20],inactive
same,Potency,[9],inactive
same,outcome,[10],inactive
same,Potency,[11],inactive
same,Potency,[19],inactive
same,Potency,[13],inactive
same,Potency,[14],inactive
same,Potency,[15],inactive
same,Potency,[16],inactive
same,Potency,[17],inactive
same,outcome,[18],inactive
C/C=C/CC#N,Potency,[1],inactive
same,Potency,[2],56.2 µM (active)
same,Potency,[3],inactive
same,outcome,[4],inactive
same,max response,[5],9.52%
same,Potency,[7],inactive
same,Potency,[8],inactive
same,Potency,[9],inactive
same,outcome,[10],inactive
same,outcome,[12],inactive
same,Potency,[19],inactive
same,Potency,[15],inactive
same,Potency,[16],inactive
same,outcome,[18],inactive
CN(C)CCc1c[nH]c2cccc(OP(=O)(O)O)c12,Potency,[1],inactive
same,Potency,[2],inactive
same,Potency,[3],inactive
same,outcome,[4],inactive
same,max response,[5],-0.389%
same,Potency,[6],inactive
same,Potency,[7],inactive
same,Potency,[20],inactive
same,outcome,[10],inactive
same,Potency,[11],inactive
same,outcome,[12],inactive
same,Potency,[13],inactive
same,Potency,[14],inactive
same,Potency,[16],inactive
same,Potency,[17],inactive
same,outcome,[18],inactive
CC(C)(C)C(=O)C(Cl)Cl,Potency,[1],inactive
same,Potency,[2],inactive
same,Potency,[3],inactive
same,max response,[5],-2.49%
same,Potency,[6],inactive
same,Potency,[7],inactive
same,Potency,[8],inactive
same,Potency,[20],inactive
same,Potency,[9],inactive
same,outcome,[10],inactive
same,Potency,[11],inactive
same,outcome,[12],inactive
same,Potency,[19],inactive
same,Potency,[13],inactive
same,Potency,[15],inactive
same,Potency,[16],inactive
same,Potency,[17],inactive
same,outcome,[18],inactive
NC(=O)CS(=O)C(c1ccccc1)c1ccccc1 (stereo not given),Potency,[1],inactive
same,Potency,[2],inactive
same,Potency,[3],inactive
same,max response,[5],-4.1%
same,Potency,[6],inactive
same,Potency,[7],inactive
same,Potency,[8],inactive
same,Potency,[20],inactive
same,Potency,[9],inactive
same,outcome,[10],inactive
same,Potency,[11],inactive
same,outcome,[12],inactive
same,Potency,[19],inactive
same,Potency,[13],inactive
same,Potency,[15],inactive
same,Potency,[16],inactive
same,Potency,[17],inactive
same,outcome,[18],inactive
O=C(O)C(Cl)Br (stereo not given),Potency,[1],inactive
same,Potency,[2],inactive
same,Potency,[3],inactive
same,outcome,[4],inactive
same,Potency,[6],inactive
same,Potency,[7],inactive
same,Potency,[9],inactive
same,outcome,[10],inactive
same,Potency,[11],inactive
same,Potency,[13],inactive
same,Potency,[16],inactive
same,Potency,[17],inactive
same,outcome,[18],inactive
CCCC[N+](=O)[O-],Potency,[1],inactive
same,Potency,[2],inactive
same,Potency,[3],inactive
same,outcome,[4],inactive
same,max response,[5],1.79%
same,Potency,[6],inactive
same,Potency,[7],inactive
same,Potency,[20],inactive
same,Potency,[9],inactive
same,outcome,[10],inactive
same,Potency,[13],inactive
same,Potency,[14],inactive
same,Potency,[15],inactive
same,Potency,[16],inactive
same,Potency,[17],inactive
same,outcome,[18],inactive
CC(C)(N)Cc1ccccc1Cl,Potency,[1],inactive
same,Potency,[2],inactive
same,Potency,[3],inactive
same,max response,[5],1.76%
same,Potency,[6],inactive
same,Potency,[7],inactive
same,Potency,[8],inactive
same,Potency,[20],inactive
same,Potency,[9],inactive
same,outcome,[10],inactive
same,Potency,[11],inactive
same,outcome,[12],inactive
same,Potency,[19],inactive
same,Potency,[13],inactive
same,Potency,[14],inactive
same,Potency,[15],inactive
same,Potency,[16],inactive
same,Potency,[17],inactive
same,outcome,[18],inactive
CCCCCCC(=O)CCCCCC/C=C/C[C@@H](O)[C@H](O)[C@@](N)(CO)C(=O)O,"activity change, negative = cytotoxic",[1],0.839% [at 15.8 µM]
same,cytotoxicity increase,[2],-5.02% [at 15.8 µM]
same,"activity change, negative = cytotoxicity",[3],-2.21% [at 15.8 µM]
same,"viability change, negative = cytotoxic",[4],1.7% [at 15.8 µM]
same,max response,[5],2.74%
same,activity change,[6],"-5.64% [at 15.8 µM, active compounds read high]"
same,"activity change, negative = cytotoxic",[8],0.443% [at 15.8 µM]
same,cytotoxicity increase,[9],-21.5% [at 15.8 µM]
same,"activity change, negative = cytotoxicity",[10],3.85% [at 15.8 µM]
same,cytotoxicity,[12],-17.7% [at 15.8 µM]
same,cytotoxicity increase,[19],-23.6% [at 15.8 µM]
same,cytotoxicity increase,[13],-3.97% [at 15.8 µM]
same,"activity change, negative = cytotoxic",[14],1.68% [at 15.8 µM]
same,"activity change, negative = cytotoxicity",[16],-1.55% [at 15.8 µM]
same,activity change,[17],"-6.94% [at 15.8 µM, active compounds read high]"
same,"activity change, negative = cytotoxicity",[18],3.64% [at 15.8 µM]
